Source: ChEMBL document CHEMBL3988442, “University of Dundee, Small-Polar-MMV Screening Library” (2021)
The campaign covered roughly 48,000 compounds. About 13,000 (27%) showed an effect of 50% or more. Some of the results follow.

The molecules below were run on Wolbachia pipientis (assay: Anti-Wolbachia Cell-Based Screen). Settings: 5 µM.
Type: functional
Parameters: scale not given: in the data most compounds retested in dose-response had high values

| Structure (SMILES) | Percent Effect [%] |
| --- | --- |
| CN(Cc1ccccc1)c1ccc(C(F)(F)F)cn1 | 3.007 |
| CC1(C)CNC(=O)c2nc(C3CCCN(C(=O)C4CC4)C3)[nH]c2C1 (stereo unspecified) | -1.543 |
| COc1ncccc1CNC(=O)CN1CCCCCC1=O | -54.83 |
| CCc1c(C)nn(C)c1NC(=O)N1CCCOC(Cn2cccn2)C1 (stereo unspecified) | -2.471 |
| CCNC(=O)Nc1c(C)cnn1Cc1cc(F)ccc1F | -3.451 |
| NS(=O)(=O)c1cnc(NCC2(c3cccc(F)c3)CCOCC2)s1 | -14.69 |
| O=C(c1cnc(Nc2ccccc2)nc1)N1CCS(=O)(=O)CC1 | 6.856 |
| COc1cc(CNC(=O)c2csc(Br)c2)ccn1 | 70.51 |
| COc1ccc(Oc2cc(CN)ccn2)cc1 | 98.96 |
| O=C(Nc1ccc(F)cc1)C1CCN(Cc2noc(C3CC3)n2)CC1 | -24.67 |
| O=C(Cc1cccc(O)c1)NCCCNC(=O)c1cccc(F)c1 | 107.1 |
| COc1ncccc1CN1C[C@H]2C[C@@H](C(=O)NCC3CC3)N(C)[C@H]2C1.O=C(O)C(F)(F)F.O=C(O)C(F)(F)F.O=C(O)C(F)(F)F | 107.4 |
| CCN(CC)c1ccc(CNC(=O)c2cnccn2)cn1 | 2.528 |
| Cc1noc(C)c1CNc1cc(N2CCCC2CO)ncn1 (stereo unspecified) | -3.514 |
| CCc1nc(C)sc1CN1CC[C@@](O)(CCOC)[C@H](C)C1 | 97.23 |
| Fc1cnc(N2CCCn3c(nnc3Cn3cccc3)C2)nc1.O=C(O)C(F)(F)F | 0.8563 |
| O=C(CSCc1ccncc1)N(Cc1ccsc1)C1CC1 | 10.91 |
| CC(C)N1CCC2(CC1)CN(C)C(=O)C[C@H]2C(F)(F)F | -3.989 |
| CN1CCC(NC(=O)NCCNc2ccccn2)CC1 | 10.59 |
| Cc1ccc2nc(C3CCN(CC(C)C)CC3)nc(O)c2c1 | 129.6 |
| CCC(C)N(C)C(=O)Nc1ccc(N2CCSCC2)cc1C (stereo unspecified) | -11.87 |
| Cn1cc(CN2CCC3(CC(=O)N(c4ccc5c(c4)OCO5)C3)C2)cn1.O=C(O)C(F)(F)F (stereo unspecified) | -18.04 |
| COC(=O)c1ccc2ccn(CC3CCCN(C)C3)c(=O)c2c1 (stereo unspecified) | -29.85 |
| COC(=O)N1CCC(Nc2cccc(F)c2C#N)CC1 | 6.326 |

| Structure (SMILES) | Percent Effect [%] |
| --- | --- |
| N#Cc1cccc(NC2CC(=O)N(CCc3ccc(F)cc3)C2)n1 (stereo unspecified) | 1.885 |
| CCCn1cc(CN2CCCC2c2nccc(CN(C)C)n2)cn1 (stereo unspecified) | 91.04 |
| CCN1C(=O)C2(CCOCC2)c2cc(NC(=O)c3csnn3)ccc21 | 5.242 |
| CNC(=O)[C@@H]1C[C@@H](NC(=O)c2cn(C)nc2C)CN1Cc1sccc1C | 22.01 |
| COCCC(=O)N1CCOCC2(CCN(Cc3cccs3)C2)C1.O=C(O)C(F)(F)F (stereo unspecified) | 93.92 |
| CSc1ccc(CNC(=O)NCC(O)c2cccc(F)c2)cc1 (stereo unspecified) | 106.1 |
| CCn1nc(CC(C)C)cc1C(=O)NCc1c(C)cc(C)nc1OC | 140.7 |
| Cc1[nH]c2ccccc2c1-c1ccnc(N[C@@H](C)CO)n1 | 114.9 |
| COc1ccc(C2CC(=O)c3c(O)cc(O)cc3O2)cc1O (stereo unspecified) | -2.499 |
| CC(C)C(=O)Nc1cccc(CNC(=O)CSCc2ccccn2)c1 | 119.7 |
| CN1CCN(c2ncnc3c2c(C(=O)NC2CC2)c2ccccn23)CC1 | -8.273 |
| O=C(NC1CCCC1)c1cc(Cn2cnc3ccccc32)on1 | -23.61 |
| Cc1ncnc(NCCCN2CCCCC2CO)c1C (stereo unspecified) | 93.53 |
| Cc1ccccc1CCCN1C(=O)CC2(CCSC2)C1=O (stereo unspecified) | 0.3605 |
| Cc1nc2cc(-c3nccn3C)nn2c(N2CCCC(CO)C2)c1C (stereo unspecified) | 68.35 |
| COCCN1C[C@H]2CN(C(=O)C3CC3)CCN2C1=O | 0.212 |
| COC(=O)N1CCc2ccccc2C1C(=O)NCc1ccccn1 (stereo unspecified) | -3.953 |
| Cc1nc(N2CCCC2C(=O)NC(C)(C)CO)nc2ccccc12 (stereo unspecified) | -14.27 |
| CNS(=O)(=O)Cc1ccc(CNC(=O)c2ccccn2)cc1 | 102.4 |
| Cc1cc(C)c2[nH]c(=O)c(CN3CCCC4(C3)CN(C)C(=O)O4)cc2c1 (stereo unspecified) | -2.953 |
| Cc1ccc(-c2nc(CN3CCOC(c4ccccc4)C3)cs2)o1 (stereo unspecified) | 7.737 |
| O=S(=O)(Nc1cnc(N2CCOCC2)nc1)c1cccc(F)c1 | -8.595 |
| Cc1cccc(CN2C(=O)CCC23CCN(C(=O)c2ccco2)CC3)n1.O=C(O)C(F)(F)F | 108.9 |
| NC1CCc2c(ccc(=O)n2CC2CC2)C1 (stereo unspecified) | -25.6 |

| Structure (SMILES) | Percent Effect [%] |
| --- | --- |
| O=C(NCC(O)c1ccccc1Cl)c1cccc(-n2cnnn2)c1 (stereo unspecified) | -6.148 |
| c1cncc(N2CCCn3nnc(CN4CCOCC4)c3C2)c1 | 107.9 |
| CC(=O)Nc1ccsc1C(=O)Nc1cnc2n1CCCC2 | 1.629 |
| Cc1nc(CN2CCOC(c3nc(C(C)C)n[nH]3)C2)oc1C (stereo unspecified) | -6.661 |
| CCC[C@@H]1CN(S(=O)(=O)c2ccc(OC)c(OC)c2)C[C@H]1NC(C)=O | -5.851 |
| Cc1cc(C(O)CCNC(=O)COc2ccccc2F)c(C)o1 (stereo unspecified) | 1.741 |
| CCc1nc(Cn2c(=O)n(C)c3ccccc32)no1 | -3.957 |
| O=C(Cc1c[nH]c(=O)[nH]c1=O)N1CCCCC1CCc1ccccc1 (stereo unspecified) | -18.96 |
| CCc1nccn1CC(=O)N1CCN(C2CCc3ccccc3C2)CC1 (stereo unspecified) | -21 |
| CCn1nc(C(C)C)cc1C(=O)N1CC(OCc2ccccc2F)C1 | -12.74 |
| Cc1ccc(C2CCCN(S(C)(=O)=O)C2)nc1 (stereo unspecified) | 144.7 |
| CCN1CCC(CNC(=O)c2cc(Cl)c[nH]2)CC1 | 93.05 |
| CCCc1cc(N2CCCC2Cn2nc(C)cc2C)n2ncnc2n1 (stereo unspecified) | -3.923 |
| O=C(C1CCCC1)N1CCC(Nc2ccncn2)CC1 | 23.24 |
| COC(=O)C(NC(=O)Nc1ccc(C(C)=O)cc1)C(C)C (stereo unspecified) | 123.5 |
| c1ccc(C2CN(C3CC3)CC3(CCN(Cc4ncc[nH]4)CC3)C2)cc1 (stereo unspecified) | -18.37 |
| COc1ccc(Oc2cccnc2)cc1CN1CCCC1 | 40.81 |
| CC(C)(N)C(=O)N1CCC(c2nccnc2Oc2ccccc2F)CC1 | 77.45 |
| Cc1cccc(-n2cc(C(=O)N3CCCC(n4ccnc4)C3)nn2)c1 (stereo unspecified) | 7.382 |
| CC(=O)N1CCC(c2ccnc(Nc3cc(C(F)(F)F)ccn3)n2)C1 (stereo unspecified) | 158.6 |
| CN1CC[C@H](c2nnc(Cc3c[nH]c4ccccc34)o2)C1 | -2.7 |
| CCCc1nc(CN(C)CCOc2ccccc2)cs1 | -8.28 |
| CCc1ccc2c(c1)C(CCNC(=O)CSC(F)(F)F)C(=O)N2 (stereo unspecified) | 2.698 |
